# Laboratory results published in PubChem BioAssay.
# The other results are listed elsewhere or left out. Values without a mark were called inactive. The source made the active and inactive calls.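 Rule for the calls, unless noted: active = fluorescence ratio falls more than 5 SD below the full-stimulation control mean, in both duplicate runs; inactive = the rest.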
# Legend:
# [1] = biological target: Short transient receptor potential channel 4 (Mus musculus) (UniProt Q9QUQ5); experiment: DAMGO-gated TRPC4 membrane potential modulation – cell-based, second specificity screen, HEK293 TRPC4/mu-opioid, selectivity assay for TRPC6 inhibitor project, confirmation (AID 2776;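 active = compounds whose fluorescence signal differed from control wells by over 3 SD, either direction, in both duplicate plates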); settings: HEK293 TRPC4/MOR, membrane potential dye fluorescence, at 10 µM, channel activated by saturating DAMGO dose; stronger effect = higher value
# Short transient receptor potential channel 4 (Mus musculus), sequence (Q9QUQ5 whole entry, looked up): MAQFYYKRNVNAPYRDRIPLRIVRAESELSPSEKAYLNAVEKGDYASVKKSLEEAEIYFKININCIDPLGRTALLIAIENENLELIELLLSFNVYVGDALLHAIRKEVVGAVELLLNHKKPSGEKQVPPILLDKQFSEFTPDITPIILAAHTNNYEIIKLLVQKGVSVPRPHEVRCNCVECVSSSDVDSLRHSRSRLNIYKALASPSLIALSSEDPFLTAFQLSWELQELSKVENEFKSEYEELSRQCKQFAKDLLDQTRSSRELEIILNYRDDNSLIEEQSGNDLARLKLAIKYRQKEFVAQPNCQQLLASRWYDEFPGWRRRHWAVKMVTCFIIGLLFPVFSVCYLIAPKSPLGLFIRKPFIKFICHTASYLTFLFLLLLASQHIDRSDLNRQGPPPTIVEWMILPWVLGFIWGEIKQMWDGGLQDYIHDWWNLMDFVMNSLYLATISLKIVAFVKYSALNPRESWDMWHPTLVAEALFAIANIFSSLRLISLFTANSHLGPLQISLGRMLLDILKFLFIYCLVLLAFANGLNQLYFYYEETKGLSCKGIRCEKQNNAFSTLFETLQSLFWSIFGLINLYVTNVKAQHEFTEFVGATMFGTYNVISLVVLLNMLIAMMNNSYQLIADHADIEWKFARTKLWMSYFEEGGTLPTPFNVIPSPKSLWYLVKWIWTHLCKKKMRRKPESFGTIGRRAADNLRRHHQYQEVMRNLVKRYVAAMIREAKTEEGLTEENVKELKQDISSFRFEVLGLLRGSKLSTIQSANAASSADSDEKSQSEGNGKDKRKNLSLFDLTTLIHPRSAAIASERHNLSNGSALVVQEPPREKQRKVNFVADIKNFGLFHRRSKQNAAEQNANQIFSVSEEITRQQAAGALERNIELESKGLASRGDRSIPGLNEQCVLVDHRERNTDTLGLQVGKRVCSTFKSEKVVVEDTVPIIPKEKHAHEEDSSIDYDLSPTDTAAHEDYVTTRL
# [2] = system: transient receptor potential cation channel C4 (TRPC4), mouse; experiment: membrane potential change in TRPC4 cells – cell-based, HEK293 TRPC4/mu-opioid, membrane potential dye, selectivity assay for TRPC6 inhibitor project, confirmation (AID 2777;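 active = rise or fall in signal beyond 3 SD of buffer-only wells in both replicate plates, either sign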;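 note: integrated kinetic ratio of fluorescence range over baseline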); settings: membrane potential fluorescence, at 10 µM
# [3] = parental HEK293 depolarization signal interference – cell-based, second counter screen, counter-screen for TRPC6 inhibitor project, confirmation (AID 2779;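 active = membrane potential signal moving either way by over 3 SD of the maximum-effect control, in both duplicate plates, meaning non-specific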); settings: parental HEK293 membrane potential dye fluorescence; at 10 µM; maximal acetylcholine challenge after compound addition
# [4] = nonspecific voltage dye signal in HEK293 – cell-based, parental HEK293, counter-screen for TRPC6 inhibitor project, confirmation (AID 2780;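 active = membrane potential signal shifting up or down by more than 3 SD of buffer-only wells, on both duplicate plates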;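 note: plate controls were buffer EC0 wells for no effect and acetylcholine ECmax wells for full effect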); settings: parental HEK293 membrane potential dye fluorescence; at 10 µM
# [5] = biological target: Short transient receptor potential channel 6 (Mus musculus) (UniProt Q61143); experiment: blockers of TRPC6 cation channel activity – HEK293 cells, membrane potential dye, duplicate, confirmation (AID 488960); settings: ACh-evoked depolarization, at 10 µM; stronger effect = higher value;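 for inhibition: integrated fluorescence ratio of peak minus minimum over baseline after agonist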
# Short transient receptor potential channel 6 (Mus musculus), sequence (Q61143 whole entry, looked up): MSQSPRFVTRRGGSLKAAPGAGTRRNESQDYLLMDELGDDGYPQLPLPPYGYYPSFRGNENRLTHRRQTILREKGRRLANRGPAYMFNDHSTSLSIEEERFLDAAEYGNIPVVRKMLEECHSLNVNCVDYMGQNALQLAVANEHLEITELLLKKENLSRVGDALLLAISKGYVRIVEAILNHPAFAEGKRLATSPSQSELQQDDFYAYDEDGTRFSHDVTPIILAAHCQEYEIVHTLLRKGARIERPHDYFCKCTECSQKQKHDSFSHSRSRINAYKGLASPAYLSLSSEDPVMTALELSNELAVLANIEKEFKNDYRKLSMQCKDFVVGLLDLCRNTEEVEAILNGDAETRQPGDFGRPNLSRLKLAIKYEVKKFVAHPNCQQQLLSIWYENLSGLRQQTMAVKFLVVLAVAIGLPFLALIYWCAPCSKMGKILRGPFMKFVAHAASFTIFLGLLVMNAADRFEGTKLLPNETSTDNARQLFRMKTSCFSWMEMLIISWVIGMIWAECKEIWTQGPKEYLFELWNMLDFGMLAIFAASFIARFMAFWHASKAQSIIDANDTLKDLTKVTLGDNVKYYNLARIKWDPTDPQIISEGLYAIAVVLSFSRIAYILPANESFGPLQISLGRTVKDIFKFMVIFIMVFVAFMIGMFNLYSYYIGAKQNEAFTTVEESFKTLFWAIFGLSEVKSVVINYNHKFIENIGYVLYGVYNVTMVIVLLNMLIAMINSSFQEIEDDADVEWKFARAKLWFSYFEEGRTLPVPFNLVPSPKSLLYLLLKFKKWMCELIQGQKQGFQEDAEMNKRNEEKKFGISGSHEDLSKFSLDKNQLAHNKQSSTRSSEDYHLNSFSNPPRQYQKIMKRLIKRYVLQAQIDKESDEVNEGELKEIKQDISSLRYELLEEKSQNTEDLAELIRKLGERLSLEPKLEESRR
# [6] = biological target: Short transient receptor potential channel 6 (Mus musculus) (UniProt Q61143); experiment: mouse TRPC6 channel activators, confirmation, HEK293 cells, membrane potential dye, duplicate (AID 488961;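 active = ratio signal rise beyond 5 SD above unstimulated control wells' mean, seen in both duplicate runs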;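 for activation: plate controls were buffer EC0 wells for no effect and acetylcholine ECmax response for full effect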); settings: HEK293-TRPC6 membrane potential dye fluorescence, FDSS, at 10 µM; stronger effect = higher value
# [7] = nonspecific voltage dye response without TRPC6 – cell-based, parental HEK293, counter-screen for TRPC6 modulator project, confirmation (AID 488924;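 active = membrane potential signal moves up or down beyond 5 SD from buffer-only wells, on both duplicate plates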); settings: parental HEK293, membrane potential dye fluorescence; at 10 µM
# [8] = membrane potential response modulators in host HEK293 cells – cell-based, second counter-screen, parental HEK293, membrane potential dye, counter-screen for TRPC6 modulator project, confirmation (AID 488926;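 active = membrane potential signal drops by more than 5 SD from the mean control signal, in both duplicate plates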;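 for inhibition: plate controls were acetylcholine ECmax control wells for no effect and buffer only wells for full effect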); settings: parental HEK293, membrane potential dye fluorescence, at 10 µM, after compound, maximal acetylcholine stimulation; stronger effect = higher value
# [9] = system: Transient receptor potential cation channel subfamily C member 4 (mouse); experiment: off-target membrane potential effects via mouse TRPC4 – cell-based, HEK293 TRPC4/mu-opioid, membrane potential dye, selectivity assay for TRPC6 modulator project, confirmation (AID 488927;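 active = membrane potential signal moved up or down beyond 5 SD of buffer control wells, in both duplicate plates, actives on both sides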;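 for percent change from control (negative = decrease, positive = increase): plate controls were assay buffer wells for no effect and DAMGO maximal-effect wells for full effect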); settings: membrane potential fluorescence, at 10 µM
# [10] = system: TRPC4 (transient receptor potential cation channel C4), mouse; experiment: DAMGO-evoked mouse TRPC4 response blockade – cell-based, second screen, HEK293 TRPC4/mu-opioid, membrane potential dye, selectivity assay for TRPC6 modulator project, confirmation (AID 488928;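 active = drop in membrane potential signal beyond 5 SD of the control wells in both duplicate plates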;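 note: TRPC4 counter screen for TRPC6 hits run under conditions tuned for TRPC6 not TRPC4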); settings: membrane potential dye fluorescence, at 10 µM, stimulated with maximal-effect DAMGO; stronger effect = higher value
smiles,measurement,setting,value
Cn1c(=NC(=O)c2cnccn2)sc2ccccc21,outcome,[1],inactive
same,"activity change, negative = inhibition",[2],-25.3% (active)
same,signal change vs control,[3],24.5% (active)
same,membrane potential signal change,[4],-416% (active)
same,outcome,[5],inactive
same,outcome,[6],inactive
CC(C)(C)n1nnnc1C(c1ccc2ncccc2c1)N1CCSCC1 (centres undefined),outcome,[7],inactive
same,outcome,[8],inactive
same,"percent change from control (negative = decrease, positive = increase)",[9],19% (active)
same,inhibition,[10],33% (active)
same,inhibition,[5],84% (active)
same,activation,[6],140% (active)
CC(C)C(c1nnnn1CCc1ccccc1)N1CCN(C(=O)c2ccco2)CC1 (centres undefined),membrane potential signal change,[7],153% (active)
same,inhibition,[8],85.5% (active)
same,"percent change from control (negative = decrease, positive = increase)",[9],27.5% (active)
same,outcome,[10],inactive
same,inhibition,[5],70% (active)
OCCC1CN(Cc2ccc3nsnc3c2)CCN1C1CCCCC1 (centres undefined),membrane potential signal change,[7],109% (active)
same,outcome,[8],inactive
same,"percent change from control (negative = decrease, positive = increase)",[9],18% (active)
same,inhibition,[10],37% (active)
same,outcome,[5],inactive
CN(C)c1cc(N)c2ccccc2n1 (tested in a mixture with another compound),membrane potential signal change,[7],-230% (active)
same,outcome,[8],inactive
same,"percent change from control (negative = decrease, positive = increase)",[9],-40.5% (active)
same,inhibition,[10],82% (active)
same,inhibition,[5],69.5% (active)
same,outcome,[6],inactive
COC(=O)c1ccc(NC(=O)CSc2nnc(-c3ccncc3)n2C)cc1,membrane potential signal change,[7],292% (active)
same,outcome,[8],inactive
same,"percent change from control (negative = decrease, positive = increase)",[9],35.5% (active)
same,outcome,[10],inactive
same,outcome,[5],inactive
same,activation,[6],116% (active)
O=[N+]([O-])c1ccccc1Nc1ccc(O)cc1,membrane potential signal change,[7],-186% (active)
same,outcome,[8],inactive
same,"percent change from control (negative = decrease, positive = increase)",[9],-32% (active)
same,inhibition,[10],61.5% (active)
same,outcome,[5],inactive
same,outcome,[6],inactive
Cc1ccc2c(c1)C1CN(C)CCC1N2C(=S)Nc1ccc(Cl)cc1Cl (centres undefined),outcome,[7],inactive
same,outcome,[8],inactive
same,"percent change from control (negative = decrease, positive = increase)",[9],-10% (active)
same,inhibition,[10],49.5% (active)
same,outcome,[5],inactive
same,outcome,[6],inactive
COc1ccc(Cn2c(-c3ccc(Cl)cc3)c[n+]3ccccc23)cc1,membrane potential signal change,[7],-296% (active)
same,outcome,[8],inactive
same,"percent change from control (negative = decrease, positive = increase)",[9],-51.5% (active)
same,inhibition,[10],48% (active)
same,inhibition,[5],50.5% (active)
same,outcome,[6],inactive
COc1ccc(Br)cc1/C=N/n1c(C)nnc1C,outcome,[7],inactive
same,outcome,[8],inactive
same,"percent change from control (negative = decrease, positive = increase)",[9],10% (active)
same,outcome,[10],inactive
same,outcome,[5],inactive
CCC(C)NCCOCCOc1ccc(Br)cc1C (centres undefined),membrane potential signal change,[7],94% (active)
same,outcome,[8],inactive
same,"percent change from control (negative = decrease, positive = increase)",[9],21% (active)
same,outcome,[10],inactive
same,outcome,[5],inactive
O=C(CN1CCCCCC1)NCCN1C(=O)S/C(=C\c2ccccc2Cl)C1=O,outcome,[7],inactive
same,outcome,[8],inactive
same,outcome,[9],inactive
same,inhibition,[10],36% (active)
same,outcome,[5],inactive
same,outcome,[6],inactive
O=C(c1ccc(-n2cnnn2)cc1)N1CCN(C(c2ccccc2)c2ccccc2)CC1,membrane potential signal change,[7],251% (active)
same,inhibition,[8],71% (active)
same,"percent change from control (negative = decrease, positive = increase)",[9],18.5% (active)
same,outcome,[10],inactive
same,inhibition,[5],44.5% (active)
CC(C)(C)Nc1nc(-c2ccccn2)nc2ccccc12,membrane potential signal change,[7],-424% (active)
same,inhibition,[8],77% (active)
same,"percent change from control (negative = decrease, positive = increase)",[9],-58% (active)
same,inhibition,[10],74% (active)
same,inhibition,[5],56.5% (active)
same,outcome,[6],inactive
